Laboratory results taken from PubChem BioAssay (NCI).
This is part of a sample that, as a whole, favours compounds with a hit. Of some 83,000 tested, about 20% had one in any assay.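 Compound tested at a single concentration for 48 hours in 96-well plates; a percent growth value below 10 was scored as active.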 Calls of active or inactive are those of the source.

Key:
Assay in all cases: NCI-60 one-dose screen, 48 h (100 = growth as untreated, 0 = no growth, -100 = all killed)
Conditions in all cases: 10 µM unless noted
NCI-H23 lung = system: NCI-H23 lung
NCI-H226 lung = system: NCI-H226 lung
NCI-H322M lung = system: NCI-H322M lung
HOP-62 NSCLC = system: HOP-62 NSCLC
NCI-H460 lung = system: NCI-H460 lung
HOP-92 NSCLC = system: HOP-92 NSCLC
NCI-H522 lung = system: NCI-H522 lung
A549/ATCC NSCLC = system: A549/ATCC NSCLC
786-0 renal = system: 786-0 renal
COLO 205 colon = system: COLO 205 colon
DU-145 prostate = system: DU-145 prostate
K-562 leukemia = system: K-562 leukemia
MALME-3M melanoma = system: MALME-3M melanoma
MDA-MB-231 breast = system: MDA-MB-231 breast
RXF 393 renal = system: RXF 393 renal
SF-268 CNS = system: SF-268 CNS
SF-295 CNS = system: SF-295 CNS
SF-539 CNS = system: SF-539 CNS
UACC-257 melanoma = system: UACC-257 melanoma
M14 melanoma = system: M14 melanoma

Measured: growth

COc1ccc(/C=C(\C#N)c2cc3ccccc3[nH]2)cc1
inactive: NCI-H23 lung 33.2% | NCI-H226 lung 88% | NCI-H322M lung 49.9% | HOP-62 NSCLC 33.2% | NCI-H460 lung 12.7% | HOP-92 NSCLC 44% | A549/ATCC NSCLC 37.5% | 786-0 renal 42.1% | DU-145 prostate 31.1% | K-562 leukemia 11.4% | MALME-3M melanoma 52% | MDA-MB-231 breast 51.9% | RXF 393 renal 48% | SF-268 CNS 39.1% | SF-295 CNS 35.7% | SF-539 CNS 21.3% | UACC-257 melanoma 52.2%
active: NCI-H522 lung 6.84% | COLO 205 colon 9.11% | M14 melanoma 1.53%

Cc1ccc(/C=C(\C#N)c2cc3ccccc3[nH]2)cc1
inactive: NCI-H23 lung 66% | NCI-H226 lung 95.3% | NCI-H322M lung 87.7% | HOP-62 NSCLC 49.5% | NCI-H460 lung 30.6% | HOP-92 NSCLC 51.1% | NCI-H522 lung 13.7% | A549/ATCC NSCLC 49% | 786-0 renal 72.7% | COLO 205 colon 32.4% | DU-145 prostate 73.1% | K-562 leukemia 13.8% | MALME-3M melanoma 67.7% | MDA-MB-231 breast 35.9% | RXF 393 renal 82.8% | SF-268 CNS 68.1% | SF-295 CNS 68.2% | SF-539 CNS 57.7% | UACC-257 melanoma 72.4% | M14 melanoma 31.5%

O=S(=O)(Nc1ccc(F)cc1)c1ccc(-c2cnc(C3CC3)o2)cc1
inactive: NCI-H23 lung 42% | NCI-H226 lung 63.9% | NCI-H322M lung 52.8% | HOP-62 NSCLC 34.7% | NCI-H460 lung 15.8% | HOP-92 NSCLC 50.5% | A549/ATCC NSCLC 37.8% | 786-0 renal 38.5% | COLO 205 colon 20.2% | DU-145 prostate 34% | K-562 leukemia 11.9% | MALME-3M melanoma 46% | MDA-MB-231 breast 49.7% | RXF 393 renal 25.9% | SF-268 CNS 45.5% | SF-295 CNS 30.2% | SF-539 CNS 19.4% | UACC-257 melanoma 43.4% | M14 melanoma 12.2%
active: NCI-H522 lung 0.0519%

CCCn1nc(C(=O)N2CCCCC2)c2c1CCC(N1CCC(c3ccncc3)CC1)C2 (stereo not given)
inactive: NCI-H23 lung 105% | NCI-H226 lung 116% | NCI-H322M lung 108% | HOP-62 NSCLC 113% | NCI-H460 lung 110% | HOP-92 NSCLC 111% | NCI-H522 lung 90.5% | A549/ATCC NSCLC 102% | 786-0 renal 101% | COLO 205 colon 115% | DU-145 prostate 105% | K-562 leukemia 101% | MALME-3M melanoma 115% | MDA-MB-231 breast 118% | RXF 393 renal 117% | SF-268 CNS 97% | SF-295 CNS 106% | SF-539 CNS 107% | UACC-257 melanoma 102% | M14 melanoma 97.3%

O=C(Nc1ccc(F)cc1)c1cc2cc(Nc3nc(-c4ccccc4)nc4ccccc34)ccc2oc1=O
inactive: NCI-H23 lung 90.1% | NCI-H226 lung 102% | NCI-H322M lung 100% | HOP-62 NSCLC 84.2% | NCI-H460 lung 113% | HOP-92 NSCLC 103% | NCI-H522 lung 97.6% | A549/ATCC NSCLC 92.5% | 786-0 renal 98.4% | COLO 205 colon 123% | DU-145 prostate 108% | K-562 leukemia 102% | MALME-3M melanoma 103% | MDA-MB-231 breast 90.6% | RXF 393 renal 115% | SF-268 CNS 97.3% | SF-295 CNS 108% | SF-539 CNS 108% | UACC-257 melanoma 96.6% | M14 melanoma 102%

Cc1ccc(-c2nc3nc(-c4ccccc4)nc(N4CCN(S(=O)(=O)c5ccccc5)CC4)c3o2)cc1
inactive: NCI-H23 lung 88.3% | NCI-H226 lung 76.5% | NCI-H322M lung 101% | HOP-62 NSCLC 72.3% | NCI-H460 lung 73.3% | HOP-92 NSCLC 95.1% | NCI-H522 lung 72.9% | A549/ATCC NSCLC 91.5% | 786-0 renal 61% | COLO 205 colon 125% | DU-145 prostate 96.6% | K-562 leukemia 97.7% | MALME-3M melanoma 84.2% | MDA-MB-231 breast 72.4% | RXF 393 renal 66.3% | SF-268 CNS 66.8% | SF-295 CNS 74.7% | SF-539 CNS 52.5% | UACC-257 melanoma 99% | M14 melanoma 96.7%

O=C(CCl)n1nnnc1Cc1ccccc1
inactive: NCI-H23 lung 102% | NCI-H226 lung 104% | NCI-H322M lung 102% | HOP-62 NSCLC 90.2% | NCI-H460 lung 108% | HOP-92 NSCLC 102% | NCI-H522 lung 90.8% | A549/ATCC NSCLC 92.2% | 786-0 renal 95% | COLO 205 colon 111% | DU-145 prostate 110% | K-562 leukemia 83.4% | MALME-3M melanoma 106% | MDA-MB-231 breast 92.9% | RXF 393 renal 112% | SF-268 CNS 106% | SF-295 CNS 90.7% | SF-539 CNS 92.2% | UACC-257 melanoma 88.7% | M14 melanoma 98.6%
